The values below come from PubChem BioAssay AID1962 (The Scripps Research Institute Molecular Screening Center, 2009).

Values joined by “and” are separate entries in the source; they are usually repeats but may differ in a detail not shown here. Equal values may be shown once. Among all 300,000 compounds or so, about 2,500 (0.83%) were called active.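 How the source made its calls: active means inhibition above the mean of all tested compounds plus 3 SD, set per screening campaign (cut at about 24% in these data); inactive means the rest.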 Only a selection was taken, and actives are over-represented in it overall.

For the test, the system named is tRNA 2'-phosphotransferase TPT1 (Candida albicans SC5314). The experiment in a line: tRNA 2'-phosphotransferase blockers, C. albicans – biochemical, fluorescence polarization, primary screen (AID 1962).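 Further: plate controls were DMSO alone for no effect and ferristatin control at 100 nM for full effect.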 The settings on record: recombinant caTPT1, FP RNA substrate dephosphorylation; at 5 µM; active compounds read high.
By inhibition is commonly meant the change of the read-out against control, counted positive when it falls. On to `Cc1cc(/C=C2/C(=O)NC(=O)N(Cc3ccco3)C2=O)c(C)n1-c1ccc(C(=O)O)cc1`, for which the inhibition was 22.2% (inactive).

Turning to `O=C(CCCn1c(=O)[nH]c2cc(Cl)ccc2c1=O)N1CCC2(CC1)OCCO2`, the inhibition is 5.94% (inactive). The result for `CCOc1ccc(-c2cc(C)[n+](CCN(CC)CC)c(-c3ccc(OCC)cc3)c2)cc1` reads -0.45% (inactive). The result for `CC/C(=N\NC(=O)c1ccccc1O)c1c(O)n(Cc2ccccc2)c(=O)[nH]c1=O` reads 46.6% (active); that for `CCC1(C)CC(CCNCc2ccc(N(C)C)cc2)(c2ccc(F)cc2)CCO1` (stereo not given), 1.22% (inactive); that for `O=C1NC(=O)N(CCc2ccc(F)cc2)C(=O)/C1=C/C=C/c1ccccc1`, 13.3% (inactive).

With `CCOCCc1c(O)[nH]c(=S)[nH]c1=O`, the inhibition is -3.07% (inactive).

Take `CC(C)(C)c1ccc(CN2C(=O)CN=C(c3ccccc3)c3ccccc32)cc1`: the inhibition was 2.92% (inactive). The result for `COc1ccc(N2C(=O)/C(=C/c3ccco3)C(=O)NC2=S)cc1` reads 36.7% (active).

As to `COc1ccc2c(c1)[C@]13CCCCC1C(C2)N(C)CC3` (stereo not given in full), the inhibition is -1.13% (inactive). The result for `CCCCC(=O)N/N=C/c1c(O)n(CC)c(=S)n(CC)c1=O` reads 156% (active); that for `COc1ccc(CN2C(=O)NC(=O)/C(=C\c3ccc(OC)c(OC)c3OC)C2=O)cc1`, 10.5% (inactive). The result for `COc1cccc(N2C(=O)NC(=O)/C(=C\c3cn(C)c4ccccc34)C2=O)c1` reads -73.3% (inactive).

Take `O=C1N=c2ccccc2=C/C1=C\c1c(O)[nH]c(=S)[nH]c1=O`: the inhibition is -1.76% (inactive). Consider `COc1ccc(C2N3CC(C)(C)CN23)cc1` (stereo not given), for which the inhibition was 0.1% (inactive).

`Cn1c(O)c(C=Nc2ccc3c(c2)CCC3)c(=O)n(C)c1=O`: the inhibition is -3.76% (inactive).

For the compound `CN(C)C(=O)Oc1cc(OC(=O)N(C)C)cc(C(O)CNC(C)(C)C)c1` (stereo not given), the inhibition was -1.53% (inactive) and -2.15% (inactive).

On to `CNC(=O)Nc1ccc(C(O)(C(=O)OC)C(F)(F)F)cc1` (stereo not given), for which the inhibition is 0.47% (inactive). The result for `O=C(CN1CCCC1=O)NCCc1ccccc1` reads -1.43% (inactive). `CN(c1ccccc1)c1ccc([N+](=O)[O-])c2nonc12`: the inhibition is 14.5% (inactive). The result for `CCOC(=O)C(O)(c1ccc(N=Cc2ccccc2O)c(C)c1)C(F)(F)F` (stereo not given) reads 9.39% (inactive); that for `CC(C)n1c(=O)c(C=Nc2ccc(Br)cc2)c(O)n(Cc2ccco2)c1=O`, 27.9% (active). As for `CC1CCCCN1Cc1cccnc1` (stereo not given), the inhibition was -4.61% (inactive). The result for `CCN1C(=O)C(=Cc2c(C)n(CC(=O)NCC3CCCO3)c3ccccc23)C(=O)N(CC)C1=S` (stereo not given) reads 24.2% (active); that for `CCCCC(=O)N/N=C/c1c(O)n(CCC2=CCCCC2)c(=O)[nH]c1=O`, 0.99% (inactive). The result for `O=C(C1CC(=O)N(C2CCCC2)C1)N1CCC2(CC1)OCCO2` (stereo not given) reads -0.68% (inactive); that for `Cc1ccc(-n2c(-c3ccc([N+](=O)[O-])cc3)nc3ccccc3c2=O)cc1`, -3% (inactive); that for `O=C1NC(=O)N(Cc2ccco2)C(=O)/C1=C\c1cccn1CCOc1ccccc1`, 37.9% (active).

For the compound `O=C(N/N=C/c1c(O)n(Cc2ccccc2)c(=O)[nH]c1=O)c1ccccc1`, the inhibition was 2.3% (inactive). The result for `COC(=O)COc1cc(C)cc2oc(=O)c3c(c12)CCCC3` reads -2.95% (inactive).

With `O=c1[nH]c(=O)n(-c2ccccc2)c(O)c1C=NC12CN3CN(CN(C3)C1)C2`, the inhibition was -4.46% (inactive). The result for `CN(C)CCCN=Cc1c(O)n(Cc2ccco2)c(=O)[nH]c1=O` reads 1.6% (inactive); that for `O=C(O)COc1ccccc1/C=C1\C(=O)NC(=O)N(CCC2=CCCCC2)C1=O`, 7.72% (inactive); that for `COc1cccc(C(=O)N2C[C@H]3C[C@@H](C2)c2cccc(=O)n2C3)c1`, -1.64% (inactive). The result for `CCC(=NCc1ccco1)c1c(O)n(Cc2ccccc2)c(=O)[nH]c1=O` reads 3.72% (inactive). The result for `O=C1NC(=O)N(Cc2ccco2)C(=O)/C1=C\c1ccc(-c2ccc(F)cc2)o1` reads 27.9% (active); that for `Cc1ccc(N2C(=O)NC(=O)C(CCc3ccncc3)(Cc3cccc(Cl)c3Cl)C2=O)cc1` (stereo not given), 3.87% (inactive); that for `CCOC(=O)c1c(C)c(C(=O)N2CCC3(CC2)OCCO3)c(C)n1CC`, 1.34% (inactive).

Turning to `COc1ccccc1N=Nc1c(O)[nH]c(=S)[nH]c1=O`, the inhibition was 49.2% (active). The result for `CC(C)Nc1nc(Cl)nc(NC(C)C)n1` reads -2.15% (inactive); that for `O=C(COc1ccc2ccccc2c1)N1CCN(Cc2ccncc2)CC1`, -1.1% (inactive); that for `O=C1CC(=O)N(Cc2ccccc2)C(=O)N1CCCCCCN1C(=O)CC(=O)N(Cc2ccccc2)C1=O`, 71.4% (active).

Consider `CCCCC(=O)N/N=C/c1c(O)n(-c2ccccc2)c(=O)[nH]c1=O`, for which the inhibition is -0.86% (inactive). As for `Fc1ccc(C2N3CCCN23)cc1` (stereo not given), the inhibition was -5.01% (inactive). The result for `COc1cc2nc(N3CCN(C(=O)[C@@H]4CCCO4)CC3)nc(N)c2cc1OC` reads -1.38% (inactive).
